The source of these data is PubChem BioAssay (NCI).

This is part of a sample that, as a whole, favours compounds with a hit. Of some 83,000 tested, about 20% had one in any assay.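 Single-concentration screen, 48 h exposure, 96-well plates. Endpoint: percent growth. Below 10 = active.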 A number with no mark means an inactive call. The source made the active and inactive calls.

What all share (assay): NCI-60 one-dose screen, 48 h (100 = growth as untreated, 0 = no growth, -100 = all killed)
One assay has as its system NCI-H23 lung. To be noted: 10 µM unless noted.
The subject of another assay is NCI-H226 lung. To be noted: 10 µM unless noted.
The next assay deals with NCI-H322M lung. The settings on record: 10 µM unless noted.
For a further assay, the system named is HOP-62 NSCLC. The settings on record: 10 µM unless noted.
The test system of another assay is NCI-H460 lung. The settings on record: 10 µM unless noted.
In another assay the test system is HOP-92 NSCLC. To be noted: 10 µM unless noted.
The next assay deals with NCI-H522 lung. To be noted: 10 µM unless noted.
The test system of the next assay is A549/ATCC NSCLC. To be noted: 10 µM unless noted.
The test system of a further assay is 786-0 renal. The settings on record: 10 µM unless noted.
For a further assay, the system named is COLO 205 colon. To be noted: 10 µM unless noted.
In a further assay the test system is DU-145 prostate. The settings on record: 10 µM unless noted.
The test system of a further assay is K-562 leukemia. To be noted: 10 µM unless noted.
For a further assay, the system named is MALME-3M melanoma. To be noted: 10 µM unless noted.
A further assay deals with MDA-MB-231 breast. To be noted: 10 µM unless noted.
The next assay deals with RXF 393 renal. To be noted: 10 µM unless noted.
A further assay concerns SF-268 CNS. To be noted: 10 µM unless noted.
A further assay concerns SF-295 CNS. To be noted: 10 µM unless noted.
A further assay deals with SF-539 CNS. To be noted: 10 µM unless noted.
The subject of a further assay is UACC-257 melanoma. The settings on record: 10 µM.
The test system of a further assay is M14 melanoma. The settings on record: 10 µM unless noted.

As to `COc1ccc(OC)c(C(=O)c2oc3ccc(Br)cc3c2N)c1`, the growth in the assay with NCI-H23 lung is 24.7%; in the assay with NCI-H226 lung it was 55.9%; in the assay on NCI-H322M lung, 20.9%; in the assay on HOP-62 NSCLC, 33.6%; in the assay with NCI-H460 lung it was 8.36% (active); in the assay on HOP-92 NSCLC, 4.96% (active). For the same compound, the growth was -2.14% (active) in the assay with NCI-H522 lung; 12.2% in the assay with A549/ATCC NSCLC; 38% in the assay with 786-0 renal; -16.1% (active) with COLO 205 colon; 16.3% with DU-145 prostate; 8.24% (active) with K-562 leukemia. Moreover, the growth in the assay on MALME-3M melanoma is 35.2%; with MDA-MB-231 breast it was 29.8%; with RXF 393 renal, -30.1% (active); with SF-268 CNS it was 47.3%; in the assay on SF-295 CNS it was -35.1% (active); in the assay with SF-539 CNS it was -44.4% (active). The growth in the assay with UACC-257 melanoma is 49.9%; with M14 melanoma it was 27.3%.
Take `COc1ccc(-c2nc3sccn3c2-c2ccnc(NCCCNS(=O)(=O)c3ccc4ccccc4c3)n2)cc1`: the growth in the assay with NCI-H23 lung is 64.3%; in the assay on NCI-H226 lung it was 62%; in the assay with NCI-H322M lung, 93.1%; in the assay with HOP-62 NSCLC it was 134%; in the assay with NCI-H460 lung, 75.9%; in the assay with HOP-92 NSCLC it was 104%. The growth in the assay on NCI-H522 lung is 62.4%; in the assay on A549/ATCC NSCLC, 76.1%; in the assay with 786-0 renal, 67.6%; with COLO 205 colon, 57.6%; in the assay with DU-145 prostate, 62.1%; with K-562 leukemia, 34.6%. Further, the growth in the assay with MALME-3M melanoma was 80.8%; in the assay with MDA-MB-231 breast it was 53.7%; in the assay on RXF 393 renal, 76.9%; in the assay with SF-268 CNS, 63.5%; in the assay with SF-295 CNS it was 61%; in the assay with SF-539 CNS, 71.7%. Besides, the growth with UACC-257 melanoma is 82.8%; in the assay on M14 melanoma it was 56.5%.
In the case of `COc1ccc(C(=O)/C=C/c2ccc(/C=C/c3cc(OC)c(OC)c(OC)c3)cc2)cc1`, the growth in the assay on NCI-H23 lung is 43.5%; in the assay with NCI-H226 lung it was 72.4%; in the assay with NCI-H322M lung it was 64.8%; in the assay with HOP-62 NSCLC, 71%; with NCI-H460 lung, 59.6%; in the assay on HOP-92 NSCLC, 51.9%. Also, the growth in the assay on NCI-H522 lung is 5.55% (active); in the assay with A549/ATCC NSCLC, 36.3%; with 786-0 renal, 67.7%; in the assay on COLO 205 colon, 68.1%; in the assay with DU-145 prostate, 68.4%; in the assay with K-562 leukemia, 14.4%. Further, the growth is 66.8% with MALME-3M melanoma; 76.8% in the assay with MDA-MB-231 breast; 71.3% in the assay with RXF 393 renal; 66.2% in the assay with SF-268 CNS; 57.9% in the assay with SF-295 CNS; 86.3% in the assay on SF-539 CNS. Besides, the growth with UACC-257 melanoma was 72.5%; with M14 melanoma it was 67%.
Regarding `COc1cccc(NC(=O)c2sc3nc4c(cc3c2N)CCCC4)c1`, the growth in the assay on NCI-H23 lung is 32.3%; in the assay on NCI-H226 lung it was 57.2%; with NCI-H322M lung, 38.9%; in the assay on HOP-62 NSCLC, 27.7%; in the assay with NCI-H460 lung, 12%; with HOP-92 NSCLC, 43.6%. Also, the growth was 4.31% (active) with NCI-H522 lung; 17.4% in the assay with A549/ATCC NSCLC; 34.3% in the assay with 786-0 renal; 49.2% with COLO 205 colon; 13% in the assay with DU-145 prostate; 12.2% in the assay with K-562 leukemia. The growth with MALME-3M melanoma is 17%; in the assay on MDA-MB-231 breast it was 51.9%; with RXF 393 renal, 7.62% (active); in the assay with SF-268 CNS it was 49.5%; in the assay with SF-295 CNS, 35.4%; in the assay on SF-539 CNS, -12.8% (active). Also, the growth in the assay with UACC-257 melanoma was 64.5%; in the assay with M14 melanoma it was 16.6%.
Turning to `NC(=O)NC(=O)/C=C/C(=O)OCCCl`, the growth was 111% in the assay on NCI-H23 lung; 98.2% with NCI-H226 lung; 105% with NCI-H322M lung; 114% in the assay on HOP-62 NSCLC; 104% in the assay on NCI-H460 lung; 71.6% in the assay with HOP-92 NSCLC. In addition, the growth was -42.5% (active) in the assay with NCI-H522 lung; 105% with A549/ATCC NSCLC; 125% in the assay with 786-0 renal; 97.7% with COLO 205 colon; 112% in the assay with DU-145 prostate; 94.4% in the assay on K-562 leukemia. For the same compound, the growth in the assay on MALME-3M melanoma is 95.9%; in the assay on MDA-MB-231 breast, 115%; in the assay with RXF 393 renal, 105%; in the assay with SF-268 CNS it was 110%; in the assay with SF-295 CNS it was 89.1%; with SF-539 CNS it was 105%. Further, the growth was 77.4% in the assay on UACC-257 melanoma and 113% in the assay on M14 melanoma.
Consider `CCCCNC(=O)NS(=O)(=O)c1ccc(N2N=C(c3ccc(C)cc3C)CC2c2ccc(OC)cc2)cc1` (stereo not given), for which the growth in the assay with NCI-H23 lung is 65.4%; with NCI-H226 lung, 86.7%; with NCI-H322M lung, 90.6%; in the assay on HOP-62 NSCLC it was 92%; in the assay with NCI-H460 lung, 48.3%; in the assay on HOP-92 NSCLC it was 75.1%. Also, the growth with NCI-H522 lung is 54.4%; with A549/ATCC NSCLC it was 38.4%; with 786-0 renal, 61.3%; with COLO 205 colon, 93.5%; with DU-145 prostate, 92.4%; in the assay with K-562 leukemia, 58.9%. In addition, the growth was 108% with MALME-3M melanoma; 85.4% in the assay with MDA-MB-231 breast; 82.6% with RXF 393 renal; 84.8% with SF-268 CNS; 41.6% in the assay with SF-295 CNS; 69.7% in the assay on SF-539 CNS. Further, the growth with UACC-257 melanoma is 72.5%; in the assay with M14 melanoma, 42.7%.
`CCN(C(=O)c1cc2ncccc2[nH]1)[C@H]1CCC[C@@H](NCc2cccc(F)c2)C1`: the growth in the assay on NCI-H23 lung is 97.4%; in the assay with NCI-H226 lung, 101%; in the assay on NCI-H322M lung, 80.6%; in the assay with HOP-62 NSCLC, 105%; in the assay with NCI-H460 lung, 105%; in the assay on HOP-92 NSCLC, 92.1%. Also, the growth was 89.8% in the assay on NCI-H522 lung; 102% with A549/ATCC NSCLC; 110% with 786-0 renal; 18.7% with COLO 205 colon; 104% in the assay on DU-145 prostate; 105% with K-562 leukemia. For the same compound, the growth in the assay with MALME-3M melanoma is 92%; with MDA-MB-231 breast, 91.4%; with RXF 393 renal, 95.1%; in the assay with SF-268 CNS it was 102%; with SF-295 CNS, 102%; in the assay with SF-539 CNS it was 98.5%. Further, the growth in the assay on UACC-257 melanoma is 107%; in the assay on M14 melanoma, 113%.
As to `c1cc(-c2ccc3c(c2)OCO3)n2nccc2n1`, the growth in the assay with NCI-H23 lung was 104%; in the assay with NCI-H226 lung, 83%; with NCI-H322M lung, 99.3%; in the assay with HOP-62 NSCLC it was 108%; with NCI-H460 lung, 101%; in the assay on HOP-92 NSCLC, 83.9%. Further, the growth in the assay on NCI-H522 lung was 89.7%; in the assay with A549/ATCC NSCLC, 99.2%; in the assay on 786-0 renal, 101%; with COLO 205 colon it was 113%; in the assay with DU-145 prostate, 106%; in the assay with K-562 leukemia it was 102%. The growth in the assay on MALME-3M melanoma was 104%; with MDA-MB-231 breast, 106%; with RXF 393 renal, 96.4%; with SF-268 CNS, 104%; with SF-295 CNS, 99.9%; in the assay with SF-539 CNS it was 89.1%. The growth in the assay on UACC-257 melanoma was 103%; in the assay with M14 melanoma it was 109%.
